L3MBTL1 inh: qHTS Assay for the Inhibitors of L3MBTL1; AlphaScreen L3MBTL1–H3K9me1 peptide binding; Potency, µM (top dose mostly 57.1 µM), inactives show top-dose activity, negative = inhibition, usual class: inhibitors; hit rate 0.66% among 230,000; AID 485360, 2010; note: % is set by controls: 0 for no effect and ±100 for the full control effect; nearly all actives have a fitted effect of over 60% in size
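Displacement of a biotinylated histone H3(1-15) peptide monomethylated at Lys9 (75 nM) from L3MBTL1 (50 nM) was measured by AlphaScreen after a 30 min room-temperature compound incubation; cefsulodin titration served as intraplate control.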
JMJD2A Tudor: qHTS Assay for Inhibitors of JMJD2A-Tudor Domain; AlphaScreen JMJD2A-Tudor / H3K4me3 peptide binding; Potency, µM (series often up to 114 µM), inactives show at the top dose activity change, negative = inhibition, actives largely listed as inhibitors; hit rate 4.4% among 390,000; AID 504339, 2011; note: % is set by controls: 0 for no effect and ±100 for the full control effect; nearly all actives have a fitted effect of over 50% in size
G9a block: qHTS Assay for Inhibitors of Histone Lysine Methyltransferase G9a | Histone-lysine N-methyltransferase EHMT2 (Homo sapiens), Q96KQ7 | AID 504332, 2011 | hit rate 8.8% among 350,000 | G9a H3K9 monomethylation, AlphaScreen, 2 h | Potency, µM (doses to about 102 µM), without a hit: top-dose activity, negative = inhibition, actives largely listed as inhibitors; note: % is set by controls: 0 for no effect and ±100 for the full control effect; nearly all actives have a fitted effect of over 75% in size
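Compounds were preincubated with 20 nM G9a for 15 min, after which biotinylated H3K9 peptide (500 nM) and SAM (20 uM) started a 2 h room-temperature reaction. Monomethylated product was quantified by antibody-based AlphaScreen chemiluminescence.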
BAZ2B inh: qHTS Assay for Inhibitors of BAZ2B | hit rate 4.4% among 360,000 | Bromodomain adjacent to zinc finger domain protein 2B (Homo sapiens), Q9UIF8 | AlphaScreen BAZ2B-H3K14Ac peptide displacement | Potency, µM (series often up to 114 µM), for the others: at the top dose activity change, negative = inhibition, most hits filed as inhibitors; note: % is set by controls: 0 for no effect and ±100 for the full control effect; nearly all actives have a fitted effect of over 60% in size
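Complex of BAZ2B and biotin-H3K14Ac (50 nM apiece) forms over 30 min at RT, then faces library compounds up to 110 uM for another 30 min; AlphaScreen beads added, 20 min dark incubation, luminescence read.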
HP1b binding inh: HTS for Inhibitors of HP1-beta Chromodomain Interactions with Methylated Histone Tails | AlphaScreen HP1-beta / biotin-H3K9me3 peptide binding | Potency, µM (doses to about 114 µM), for the others: at the highest dose activity change, negative = inhibition, most hits filed as inhibitors | hit rate 0.56% among 390,000 | AID 540317, 2011; note: nearly all actives have a fitted effect of over 70% in size
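HP1-beta protein (50 nM final) preincubated 30 min at room temperature with biotinylated H3(1-18)K9me3 peptide (50 nM) in PBS pH 7.4, 0.01% Tween-20, then compound added for 30 min. AlphaScreen streptavidin donor/nickel chelate acceptor beads (10 ug/mL final), 30 min dark, luminescence read.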
* marks the source's active call; other numbers are inactive results; ? = inconclusive; . = no result shown; [ ] = remark or other dose. An excerpt weighted towards active compounds, which were near 11% of everything screened. Calls come from the whole dose curve; as a rule, active = well fitted inhibition curve with a large enough effect; inconclusive = small, poorly fitted or top-dose-only effect; inactive = no such curve, though single readings can be large or run the other way. Potency is the fitted concentration of half-maximal effect.

SMILES	L3MBTL1 inh	JMJD2A Tudor	G9a block	BAZ2B inh	HP1b binding inh
CC(C)N1C(=O)CC2(CC[N+](C)(CCOC(=O)C(c3ccccc3)c3ccccc3)CC2)C1=O (stereo not given)	11%	-7%	?	45µM*	26%
O=C1NN(c2ccccc2)C(=O)/C1=C/c1ccc(Sc2cccc3ccccc23)o1	?	?	32µM*	10µM*	?
Cc1ccc(C(=O)NC(c2ccco2)c2cc(Cl)c3cccnc3c2O)cc1 (stereo not given)	.	-10%	.	.	.
C/C(=N\NC(=O)c1ccncc1)c1cc2ccccc2oc1=O	-5%	-4%	8%[59 µM]	?	40%
COc1cc(NC(=O)c2cc3c(=O)n(Cc4ccco4)ccc3nc2C)cc(OC)c1OC	.	-11%	0%[59 µM]	0%	22%
O=C(COc1ccccc1[N+](=O)[O-])N/N=C/C=C/c1ccco1	-30%	-13%[57.1 µM]	40µM*	-38%	19%
Cc1ccc(-n2cc3c(=O)n(C)c(=O)n(C)c3c2)cc1C	-4%	-9%	45µM*	-17%	33%
CCCCCC(=O)Nc1ccc(N2CCOCC2)c(S(=O)(=O)Nc2ccc(OC)cc2)c1	-1%	-15%	11µM*	9%	10%
CCOc1ccc(NC(=O)CSc2cn(CC(=O)N3CCOCC3)c3ccccc23)cc1	.	-11%	-29%[59 µM]	-16%	55%
CC(=O)Nc1cccc(-c2csc(NCc3ccccc3)n2)c1	-13%	13µM*	11µM*	20µM*	?
CCOc1ccc(NC(=O)CN(C)C(=O)c2ccc(N3CCCC3)c([N+](=O)[O-])c2)cc1OCC	-3%	-34%	-2%[2.33 µM]	?	-17%
CCCCc1ccc(-n2nc3cc(Cl)c(NC(=O)c4ccc(OC)cc4)cc3n2)cc1	.	9%	-3%[59 µM]	-11%	27%
c1ccc(OCCCCN2CCCCC2)cc1	0%	-11%	7%[59 µM]	3%	15%
CCOc1ccccc1C(=O)Oc1c(S(=O)(=O)c2ccc(C)cc2)c(C)nn1-c1ccccc1	.	-14%	?	?	24%
COC(=O)CN1CC(=O)c2ccccc2S1(=O)=O	.	-26%	.	.	45%
O=C(Nc1ncc(Cc2ccccc2)s1)C1CCN(C(=O)c2ccco2)CC1	.	-20%	.	.	30%
O=C(O)CC1S/C(=N/N=C/C=C/c2ccccc2[N+](=O)[O-])NC1=O (stereo not given)	9%	?	-9%[59 µM]	7%	34%
Cc1c(C(=O)OCC(=O)NCc2ccco2)cccc1[N+](=O)[O-]	-26%	?	-38%[59 µM]	50µM*	-14%
COc1ccc(C2=C(C)C(N3CCC(C(=O)NCc4ccco4)CC3)=NS2(=O)=O)cc1	.	-6%	3%[59 µM]	-15%	13%
CC(=O)c1ccc(NC(=O)CN2CCOCC2)cc1	6%	-8%	-10%[59 µM]	-36%	40%
COc1ccc(C)cc1-n1cnc2cc(C(=O)NC3CCCCCC3)ccc21	.	?	-38%[59 µM]	-18%	11%
CC1CCN(S(=O)(=O)c2ccc3c(c2)N(CC(=O)NCc2ccccc2Cl)C(=O)CS3)CC1	.	-36%	-21%[59 µM]	-2%	4%
COc1ccc(N)c2c1C(=O)c1ccccc1C2=O	-26%	45µM*	25µM*	32µM*	45µM*
Cc1nn(-c2ccccc2)c(Cl)c1/C=N/Nc1nc2ccccc2n1C	-1%	-34%	50µM*	-38%	26%
CCOC(=O)c1cc(S(=O)(=O)N2CCN(c3ccccc3F)CC2)[nH]n1	.	-30%	16µM*	?	11%[57 µM]
SMILES	L3MBTL1 inh	JMJD2A Tudor	G9a block	BAZ2B inh	HP1b binding inh
O=C(CCSCc1ccccc1Cl)NCc1ccco1	.	-2%	22%[59 µM]	?	22%
CC(=O)Nc1ccc(S(=O)(=O)Oc2ccc(C(=S)N3CCCCC3)cc2)cc1	-7%	?	?	?	?
NC(=O)CC[C@@H]1NC(=O)C(Cc2ccc(O)cc2)NC(=O)c2cc([N+](=O)[O-])cc(F)c2NCCC[C@@H](C(N)=O)NC1=O (stereo not given in full)	1%	.	50µM*	?	.
COc1ccc(NC(=O)CS(=O)(=O)c2cn(CC(=O)N3CCOCC3)c3ccccc23)cc1OC	.	-22%	35µM*	1%	33%
O=C(NCCCN1CCCC1)c1ccc(Cn2c(=S)[nH]c3ccc(Br)cc3c2=O)cc1	-26%	.	22µM*	-26%	.
CCN(CC)CCNS(=O)(=O)c1ccc2[nH]cc(C(=O)O)c(=O)c2c1	?	56µM*	?	?	-13%

Screens: PubChem, National Center for Advancing Translational Sciences (NCATS)
